This is part of a sample that, as a whole, favours compounds with a hit. Of some 79,000 tested, about 15% had one in any assay. The source made the active and inactive calls. Cut-off read from the data, not from the text of the source: active = growth inhibition above about 70%; inactive = the rest.
Columns and labels:
[1] = NCI Yeast Anticancer Drug Screen. Data for the rad52 strain (AID 147);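 note: 0% = growth of vehicle-treated control cultures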; settings: S. cerevisiae rad52 mutant growth inhibition, stronger effect = higher value
Method in brief: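 Genetically altered yeast (DNA damage repair defect) treated with compound; inhibition calculated relative to vehicle.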

[2] = NCI Yeast Anticancer Drug Screen. Data for the wt1 strain (AID 149);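 note: 0% = growth of vehicle-treated wt1 cultures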; settings: S. cerevisiae wt1 strain (SPY 50644) growth inhibition, stronger effect = higher value
Method in brief: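 wt1 yeast, compound-treated; % growth inhibition vs vehicle control.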

[3] = NCI Yeast Anticancer Drug Screen. Data for the rad50EPP+ strain (AID 151);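 note: 0% = growth of vehicle-treated control cultures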; settings: S. cerevisiae rad50 mutant strain, stronger effect = higher value
Method in brief: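 Strain rad50EPP+; compound exposure; % growth inhibition vs vehicle.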

[4] = NCI Yeast Anticancer Drug Screen. Data for the mgt1 strain (AID 153); settings: S. cerevisiae mgt1 mutant growth inhibition, stronger effect = higher value
Method in brief: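 Read-out: yeast growth inhibition vs vehicle control. Strain mgt1, drawn from a panel altered in DNA damage repair or cell cycle control.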

[5] = NCI Yeast Anticancer Drug Screen. Data for the rad50 strain (AID 155);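 note: 0% = growth of vehicle-only cultures of the same strain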; settings: S. cerevisiae rad50 strain growth inhibition, stronger effect = higher value
Method in brief: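 Genetically altered yeast (DNA repair pathway); compound treatment; growth inhibition vs vehicle ctrl.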

[6] = NCI Yeast Anticancer Drug Screen. Data for the mec2-1 strain (AID 157); settings: S. cerevisiae mec2-1 strain, stronger effect = higher value
Method in brief: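 Cells of the genetically defined mec2-1 yeast strain are incubated with test compound. Inhibition of growth is calculated against vehicle-treated controls.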

[7] = NCI Yeast Anticancer Drug Screen. Data for the rad14 strain (AID 159);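 note: 0% = growth of vehicle-treated control cultures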; settings: S. cerevisiae rad14 strain growth inhibition, stronger effect = higher value
Method in brief: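 Test compounds were applied to a repair-deficient yeast strain. Its growth was then compared with that of cultures given vehicle alone, and inhibition was expressed relative to those controls.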

[8] = NCI Yeast Anticancer Drug Screen. Data for the CLN2oe strain (AID 163);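 note: 0% = growth of vehicle-only control cultures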; settings: S. cerevisiae CLN2oe strain, stronger effect = higher value
Method in brief: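 Strain altered in cell-cycle control, incubated with compound; growth compared to solvent-treated controls.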

[9] = NCI Yeast Anticancer Drug Screen. Data for the cln2 rad14 strain (AID 165);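 note: 0% = growth equal to vehicle treated cultures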; settings: S. cerevisiae cln2 rad14 strain, stronger effect = higher value
Method in brief: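 The screen exposed genetically defined yeast (cln2 rad14) to test compounds and scored growth inhibition relative to vehicle-treated controls.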

[10] = NCI Yeast Anticancer Drug Screen. Data for the bub3 strain (AID 167); settings: S. cerevisiae bub3 mutant strain, stronger effect = higher value
Method in brief: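 Yeast carrying a defined mutation is treated with each compound, and growth is compared with that of vehicle-exposed cells to give inhibition.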

[11] = NCI Yeast Anticancer Drug Screen. Data for the wt2 strain (AID 169);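 note: 0% = growth of vehicle-treated yeast cultures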; settings: S. cerevisiae wt2 strain growth inhibition, stronger effect = higher value
Method in brief: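 Steps: yeast strain treated with compound; growth recorded; inhibition calculated relative to cultures given vehicle alone.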

[12] = NCI Yeast Anticancer Drug Screen. Data for the mlh1 strain (AID 171);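 note: 0% = growth of vehicle-treated control cultures of the same strain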; settings: S. cerevisiae mlh1 strain growth inhibition, stronger effect = higher value
Method in brief: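 Yeast screen: mutant strain plus compound, growth scored against vehicle control wells.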

[13] = NCI Yeast Anticancer Drug Screen. Data for the sgs1 strain (AID 173);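 note: 0% = growth of vehicle-only control cultures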; settings: S. cerevisiae sgs1 mutant, stronger effect = higher value
Method in brief: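 Inhibition of yeast growth served as the measure. The mutant strain was treated with each compound, and growth was normalised to cultures receiving vehicle alone.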

[14] = NCI Yeast Anticancer Drug Screen. Data for the mlh1 rad18 strain (AID 175); settings: S. cerevisiae mlh1 rad18 strain growth inhibition, stronger effect = higher value
Method in brief: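 Compound-treated yeast growth, normalised to vehicle controls. Strain bears defined DNA repair mutations.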

[15] = NCI Yeast Anticancer Drug Screen. Data for the rad18 strain (AID 177); settings: S. cerevisiae rad18 mutant growth inhibition, stronger effect = higher value
Method in brief: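 Inhibition values reflect reduced yeast growth compared with vehicle-treated controls, using a strain engineered with a DNA damage repair defect.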

[16] = at 5.0 µM (retest, dose inferred, filed as 0.5)
[17] = at 50.0 µM (retest, dose inferred, filed as 5.0)

Measured: growth inhibition

OC(/C=C/c1ccccc1)(Cc1cc(-c2ccccc2)n[nH]1)c1ccccc1 (stereo not given)
active: [5]; [17] 97% | [5]; at 50.0 µM 98.6% | [6]; [17] 97% | [6]; at 50.0 µM 99.1% | [9]; [17] 94% | [9]; at 50.0 µM 98.3% | [10]; [17] 98% | [10]; at 50.0 µM 99.2% | [14]; [17] 97% | [14]; at 50.0 µM 98.7%
inactive: [1]; at 1.2 µM 14% | [1]; at 3.7 µM 14% | [1]; at 11.0 µM 11% | [1]; at 33.0 µM 14% | [1]; at 100.0 µM 9% | [2]; at 1.2 µM 9% | [2]; at 3.7 µM 5% | [2]; at 11.0 µM 7% | [2]; at 33.0 µM 8% | [2]; at 100.0 µM 9% | [3]; at 1.2 µM 12% | [3]; at 3.7 µM 11% | [3]; at 11.0 µM 14% | [3]; at 33.0 µM 13% | [3]; at 100.0 µM 13% | [4]; at 1.2 µM 9% | [4]; at 3.7 µM 12% | [4]; at 11.0 µM 10% | [4]; at 33.0 µM 12% | [4]; at 100.0 µM 13% | [5]; at 1.2 µM 8% | [5]; at 3.7 µM 7% | [5]; [16] -3% | [5]; at 11.0 µM 4% | [5]; at 33.0 µM 11% | [5]; at 100.0 µM 8% | [6]; at 1.2 µM 9% | [6]; at 3.7 µM 11% | [6]; [16] 1% | [6]; at 11.0 µM 12% | [6]; at 33.0 µM 13% | [6]; at 100.0 µM 12% | [7]; at 1.2 µM 15% | [7]; at 3.7 µM 15% | [7]; at 11.0 µM 13% | [7]; at 33.0 µM 17% | [7]; at 100.0 µM 16% | [8]; at 1.2 µM 23% | [8]; at 3.7 µM 24% | [8]; at 11.0 µM 24% | [8]; at 33.0 µM 26% | [8]; at 100.0 µM 24% | [9]; [16] -19% | [10]; at 1.2 µM 3% | [10]; at 3.7 µM 3% | [10]; [16] -10% | [10]; at 11.0 µM 2% | [10]; at 33.0 µM 7% | [10]; at 100.0 µM 6% | [11]; at 1.2 µM -11% | [11]; at 3.7 µM -8% | [11]; at 11.0 µM -15% | [11]; at 33.0 µM -8% | [11]; at 100.0 µM -14% | [12]; at 1.2 µM 10% | [12]; at 3.7 µM 12% | [12]; at 11.0 µM 12% | [12]; at 33.0 µM 13% | [12]; at 100.0 µM 14% | [13]; at 1.2 µM -9% | [13]; at 3.7 µM 6% | [13]; at 11.0 µM 4% | [13]; at 33.0 µM 9% | [13]; at 100.0 µM 1% | [14]; [16] 18%

CN(CCN(C)Cc1ccccc1)Cc1ccccc1
inactive: [1]; at 1.2 µM -5% | [1]; at 3.7 µM 8% | [1]; at 11.0 µM -4% | [1]; at 33.0 µM 19% | [1]; at 100.0 µM 2% | [2]; at 1.2 µM -16% | [2]; at 3.7 µM -9% | [2]; at 11.0 µM -12% | [2]; at 33.0 µM 0% | [2]; at 100.0 µM 14% | [3]; at 1.2 µM -13% | [3]; at 3.7 µM -3% | [3]; at 11.0 µM -4% | [3]; at 33.0 µM -22% | [3]; at 100.0 µM -40% | [4]; at 1.2 µM -13% | [4]; at 3.7 µM -4% | [4]; at 11.0 µM 14% | [4]; at 33.0 µM 11% | [4]; at 100.0 µM 58% | [5]; at 1.2 µM -18% | [5]; at 3.7 µM -12% | [5]; [16] 40% | [5]; at 11.0 µM -5% | [5]; at 33.0 µM 9% | [5]; at 50.0 µM 24.5% | [5]; at 100.0 µM 6% | [6]; at 1.2 µM -33% | [6]; at 3.7 µM -19% | [6]; [16] 45% | [6]; at 11.0 µM -25% | [6]; at 33.0 µM -6% | [6]; at 50.0 µM 12.9% | [6]; at 100.0 µM 2% | [7]; at 1.2 µM 5% | [7]; at 3.7 µM 18% | [7]; at 11.0 µM 18% | [7]; at 33.0 µM 43% | [7]; at 100.0 µM 68% | [8]; at 1.2 µM -12% | [8]; at 3.7 µM -5% | [8]; at 11.0 µM 5% | [8]; at 33.0 µM 18% | [8]; at 100.0 µM 44% | [9]; [16] 16% | [9]; [17] 38% | [9]; at 50.0 µM 31.1% | [10]; at 1.2 µM -31% | [10]; at 3.7 µM -15% | [10]; [16] 14% | [10]; at 11.0 µM -13% | [10]; at 33.0 µM 9% | [10]; [17] 39% | [10]; at 50.0 µM 60.5% | [10]; at 100.0 µM 3% | [11]; at 1.2 µM -17% | [11]; at 3.7 µM -9% | [11]; at 11.0 µM 2% | [11]; at 33.0 µM 1% | [11]; at 100.0 µM 14% | [12]; at 1.2 µM 8% | [12]; at 3.7 µM 4% | [12]; at 11.0 µM 12% | [12]; at 33.0 µM 23% | [12]; at 100.0 µM 52% | [13]; at 1.2 µM -6% | [13]; at 3.7 µM -10% | [13]; at 11.0 µM -10% | [13]; at 33.0 µM 10% | [13]; at 100.0 µM 30% | [14]; [16] 25% | [14]; at 50.0 µM 32.3% | [15]; at 1.2 µM -2% | [15]; at 3.7 µM 14% | [15]; at 11.0 µM 17% | [15]; at 33.0 µM 32% | [15]; at 100.0 µM 35%
active: [5]; [17] 79% | [6]; [17] 81% | [14]; [17] 72%
